Results taken from PubChem BioAssay AID1224852 (National Center for Advancing Translational Sciences (NCATS), 2016).
Inconclusive results are not listed. Unmarked numbers belong to inactive results. Calls follow the shape of the dose curve; as a rule, active = well fitted curve in the direction sought with a large enough effect (not every such curve was filed as active); inconclusive = small, poorly fitted or top-dose-only effect, or effect the other way, or another doubt; inactive = no such curve, though single readings can be large or run the other way.

Experiment: Cell viability assay for measurement of the protective activity of small molecules against cell death caused by Zika virus infection in human neural progenitor cells (hNPCs);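 also: 0% = ZIKV-infected cells without compound and 100% = uninfected cells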
Conditions: hNPC ZIKV-induced death protection, ATP luminescence, 72 h; series mostly up to 46.1 µM; protection, negative = more death: at the top concentration
Method in brief: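 Luminescent ATP content after 72 h ZIKV infection (2 FFU/cell) of hNPCs, compounds added 1 h before virus. Protection expressed as percent inhibition of the infection-induced drop in cell viability.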

SMILES | protection, negative = more death
Cc1csc(NC(=O)c2sc3nc4c(c(C(F)(F)F)c3c2N)CCC4)n1 | -75.6%
COc1ccnc2c1CCCCC2S(=O)c1nc2ccccc2[nH]1 (centres undefined) | -42.6%
Cc1oncc1C(=O)Nc1ccc(C(F)(F)F)cc1 | -51.4%
CC(=O)Nc1ccc([C@H](C)C(=O)Nc2ncc(C(C)C)s2)cc1 | -64.6%
COc1ccc(-c2cc(=O)c3c(O)cc(O)cc3o2)cc1O | -43.1%
CC1(C)OC2=C(C(=O)c3ccccc3C2=O)[C@H](NCc2ccccc2)[C@H]1O | -81.5% [at 88.3 µM]
CN(C)c1ccc(/C=C2\C(=O)Nc3ccccc32)cc1 | -52.9%
O=C1C[C@@H](c2ccc(O)cc2)Oc2cc(O)cc(O)c21 | -22.1%
C[C@@H](O[C@H]1OCCN(Cc2n[nH]c(=O)[nH]2)[C@@H]1c1ccc(F)cc1)c1cc(C(F)(F)F)cc(C(F)(F)F)c1 | -76.8%
O=C(Nc1ccc(C(=O)O)c(O)c1)c1ccccc1 | 15%
CCC(C)SSc1ncc[nH]1 (centres undefined) | -78%
CCCCCNC(=O)N1CCC(CN(Cc2ccc(Cl)cc2)Cc2ccc([N+](=O)[O-])s2)C1 (centres undefined) | -69.1%
CCCCCCCC/C=C/C(=O)O | -1.9%
O[C@@H](COc1cccc2ncccc12)CN1CCN(C2c3ccccc3[C@@H]3[C@H](c4ccccc42)C3(F)F)CC1 (some centres undefined) | -81.6%
CCCCC1C(=O)N(c2ccccc2)N(c2ccc(O)cc2)C1=O (centres undefined) | -76.6%
CN(C)CCCSc1ccccc1NC(=O)/C=C/c1ccccc1 | 8.23%
O=C1c2ccccc2C(=O)c2c1ccc(O)c2O | -21.6%
C=CCCCCCCCCC(=O)O | 5.55%
Cc1cc(O)c2c(c1)C(=O)c1cc(O)cc(O)c1C2=O | -8.67%
